Data published in PubChem BioAssay (NCI).
About 83,000 compounds went through this panel and 20% of them were active in at least one assay; those are over-represented in the sample as a whole.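 Cell lines were cultured in 96-well plates, exposed to a single compound concentration, and assessed for percent growth 48 hours later.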 Active and inactive are the calls of the source.

The compounds below were run on NCI-H460 lung (assay: NCI-60 one-dose screen, 48 h (100 = growth as untreated, 0 = no growth, -100 = all killed)). Conditions: 10 µM unless noted.
Description: Growth inhibition of the NCI-H460 human Non-Small Cell Lung tumor cell line is measured as a screen for anti-cancer activity. Cells are grown in 96 well plates and exposed to the test compound for 48 hours. Compounds are tested at a single concentration, which is 10^-5 M for most compounds. The reported endpoint is percent growth (GI% or GIPRCNT), where numbers from 0 - 100% represent growth inhibition, and numbers from -100% - 0 represent cell death. For example, a value of 40 represents 60% growth inhibition. A value of 0 means no net growth occurred over the course of the experiment. A value of -40 indicates 40% of cells at the beginning of the experiment died by the end of the experiment. A value of -100 means all cells are dead at the end of the experiment.
NCI-60 Human Tumor Cell Lines Screen was performed using the standard one-dose NCI protocol, which is described in more detail at https://dtp.cancer.gov/discovery_development/nci-60/default.htm.
Compounds with GIPRCNT values below 10 were considered active. Activity score was based on GIPRCNT using the following formula: […]
Score is 0 for GIPRCNT values of 100 or above, 50 for GIPRCNT values of 0, and 100 for GIPRCNT values of -100.
For COc1cc2c3c(c1O)-c1ccccc1[C@@H]1OC(=O)N(CC2)[C@H]31, the growth was 100% (inactive).
O=C(/C=C/c1ccccc1)Nc1ncc(Cc2ccccc2)s1 was tested, and the growth was 2.22% (active).
With Clc1ccc(-c2cn3ccsc3n2)c(Cl)c1Cl the growth was 105% (inactive).
For N=c1sc(Cc2cc(Cl)ccc2Cl)cn1CC(=O)c1ccccc1, the growth was 20.3% (inactive).
In the case of COC(=O)Cc1nc(C#N)c(N(C)C)o1, the growth is reported as 101% (inactive).
O=P(O)(O)OCC1OC(n2cnc3c(NCc4ccccc4)ncnc32)C(O)C1O (stereo not given) was tested, and the growth was 94.3% (inactive).
CC(C)CCSc1nc(Nc2ccccc2)c(C#N)c(-c2ccccc2)n1 was tested, and the growth was 14.6% (inactive).
O=C(NCc1ccc2c(c1)OCO2)NCC1CCCC(CNC(=O)NCc2ccc3c(c2)OCO3)C1 (stereo not given) was tested, and the growth was 101% (inactive).
With Oc1c(CN2CCCC2)cc(COCc2ccccc2)c2cccnc12 the growth was 3.04% (active).
CCCNc1nc2ccccc2c2c(=O)c3cccc(Cl)c3sc12 was tested, and the growth was 78.7% (inactive).
With N#Cc1nc2c(S(=O)(=O)c3ccccc3)c(N)n(Cc3cccnc3)c2nc1C#N the growth was 113% (inactive).
For O=C1/C(=C/c2ccccc2)CN(C(=O)c2cccnc2)C/C1=C\c1ccccc1, the growth was -35.1% (active).
In the case of CN1C(=O)N(C)C2C1NC(=S)N2/N=C/C=C/c1ccccc1[N+](=O)[O-] (stereo not given), the growth is reported as 12.6% (inactive).
For CN1CCN(C(=O)c2cc(-c3ccc4ncnc(N5CCc6cc(F)c(Cl)cc65)c4c3)cnc2N)CC1, the growth was 8.83% (active).
With COc1cccc(OC)c1Oc1c(-c2nc3ccccc3s2)c(C)nn1-c1ccccc1 the growth was 78.8% (inactive).
In the case of Clc1nn2c(Cn3cnc4c(NCc5ccccc5)ncnc43)nnc2c2ccccc12, the growth is reported as 34% (inactive).
In the case of Cn1c(O)c(C(/C=C/c2ccccc2)=Nc2ccccc2N)c(=O)n(C)c1=O, the growth is reported as 104% (inactive).
With O=C1OCC2=C1C(c1cccc(F)c1)c1cc3c(cc1N2CCO)OCO3 (stereo not given) the growth was 14.2% (inactive).
In the case of O=C(CSc1nc2ccc([N+](=O)[O-])cc2[nH]1)Nc1cccc([N+](=O)[O-])c1, the growth is reported as 47.5% (inactive).
With COc1ccc(Cl)cc1Nc1nc(C(F)(F)F)ccc1C(=O)N/N=C/c1ccccc1Cl the growth was 4.25% (active).
In the case of CN1CCN(Cc2ccc(NC(=O)c3cncc(C#Cc4cncc5[nH]ncc45)c3)cc2C(F)(F)F)CC1, the growth is reported as 3.22% (active).
With CCOC(=O)c1c(C)c2c(n1C)CSc1cc(S(=O)(=O)c3ccccc3)c(=O)[nH]c1-2 the growth was 9.02% [100 µM] (active).
With Cc1ccc(S(=O)(=O)n2cc(C3C(Cl)C(=O)N3c3ccc(N4CCOCC4=O)cc3)c3ccccc32)cc1 (stereo not given) the growth was 97.2% (inactive).
With C(/C=C/c1ccccc1)=Nc1ccc(CCc2ccc(N=C/C=C/c3ccccc3)cc2)cc1 the growth was 54.8% (inactive).
In the case of CC[C@H](C)[C@H](NC(=O)[C@H](CCCNC(=N)N)NC(=O)[C@H](Cc1c[nH]c2ccccc12)NC(=O)[C@@H](NC(=O)[C@H](CCCCN)NC(=O)[C@H](CCCCN)NC(=O)[C@@H](NC(=O)[C@@H](NC(=O)[C@@H](NC(=O)[C@H](CCCCN)NC(=O)[C@H](Cc1ccccc1)NC(=O)[C@H](CCCCN)NC(=O)[C@H](CCCCN)NC(=O)[C@H](Cc1ccccc1)NC(=O)[C@@H](NC(=O)[C@@H](N)CCCCN)[C@@H](C)CC)[C@@H](C)O)[C@@H](C)CC)[C@@H](C)CC)C(C)C)C(=O)N[C@@H](Cc1ccccc1)C(=O)NCC(=O)N[C@@H](CCCNC(=N)N)C(=O)N[C@@H](Cc1ccccc1)C(N)=O, the growth is reported as -5.53% (active).
CCN(C(=O)N1CCN(c2cc3c(cc2F)c(=O)c(C(=O)O)cn3C2CC2)CC1)c1nc(-c2ccc(C)cc2)cs1 was tested, and the growth was 8.41% (active).
With COCCCOc1cc(C[C@@H](C[C@H](N)[C@@H](O)C[C@H](C(=O)NCC(C)(C)C(N)=O)C(C)C)C(C)C)ccc1OC the growth was 112% (inactive).
With C=C(C)[C@@H]1CC[C@]2(CO)CC[C@]3(C)[C@H](CC[C@@H]4[C@@]5(C)CCC(NCCc6ccc(O)cc6)C(C)(C)[C@@H]5CC[C@]43C)[C@@H]12 (stereo not given in full) the growth was -89.5% (active).
COc1cccc2c(N=NC(=O)c3ccc(S(N)(=O)=O)cc3)c(O)[nH]c12 was tested, and the growth was 104% (inactive).
O=C(Nc1cccnc1Nc1ccc(Cl)cc1)c1cn(Cc2ccc(F)cc2)nn1 was tested, and the growth was 107% (inactive).
COC(=O)c1ccc2c(c1)c1c(C)c3ccncc3c(C)c1n2C was tested, and the growth was 8.82% (active).
For C#CC#CC#CC#CC#CC#CC#CC#CCC1OCC(COC(=O)O[C@@H](C(=O)O[C@H]2C[C@@]3(O)[C@@H](OC(=O)c4ccccc4)[C@@H]4[C@]5(OC(C)=O)CO[C@@H]5C[C@H](O)[C@@]4(C)C(=O)[C@H](OC(C)=O)C(=C2C)C3(C)C)[C@@H](NC(=O)c2ccccc2)c2ccccc2)O1 (stereo not given in full), the growth was 5.88% (active).
With C=CCCC(=O)N1C=CC(=O)[C@H](O)[C@@H]1/C=C/c1ccccc1 the growth was 15.2% [100 µM] (inactive).
For COc1ncc2cc1NS(=O)(=O)c1cccc(c1)C(=O)NCC1=CC=C(S1)c1ncnc3c1SC2=C3C, the growth was 2.61% (active).
In the case of COc1ccc(C(c2cc(OC)c(OC)c(OC)c2)N2CCN(Cc3ccccc3)CC2)cc1 (stereo not given), the growth is reported as 74.4% (inactive).
With Cc1ccc(-c2nc(C#N)c(S(=O)(=O)NCCO)o2)cc1 the growth was 88.6% (inactive).
With Cn1c(=O)c2c(c3ccccc31)OC(N)=C(C#N)C21C(=O)c2ccccc2C1=O the growth was 85% (inactive).
With O=C1Nc2ccc(F)cc2/C1=N/c1nnc(Sc2ccccc2)s1 the growth was 95.6% (inactive).
For CN1CCN(Cc2cc(NC(=O)c3cccc(C#Cc4cccc5[nH]nc(N)c45)c3)cc(C(F)(F)F)c2)CC1, the growth was -20.9% (active).
For O=C1CC2C=CCN2C=C1NC(=O)C1CCCCC1 (stereo not given), the growth was 112% (inactive).
